{"source": "PubChem BioAssay", "note": "Active and inactive are the calls of the source. No rule for the calls is given here.", "data": [{"biological_target": "Pantothenate synthetase (Mycobacterium tuberculosis (strain ATCC 25618 / H37Rv)) (UniProt P9WIL5)", "sequence (P9WIL5 whole entry, looked up)": "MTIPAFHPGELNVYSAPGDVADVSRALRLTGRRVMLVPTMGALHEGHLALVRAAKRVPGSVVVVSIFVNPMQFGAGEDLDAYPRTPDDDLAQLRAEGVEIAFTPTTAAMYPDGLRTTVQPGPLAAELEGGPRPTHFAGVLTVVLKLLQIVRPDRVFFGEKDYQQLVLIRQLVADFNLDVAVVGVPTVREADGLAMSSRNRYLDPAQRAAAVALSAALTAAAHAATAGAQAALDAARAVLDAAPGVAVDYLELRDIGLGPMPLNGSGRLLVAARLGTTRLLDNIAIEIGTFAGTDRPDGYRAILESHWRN", "experiment": "Recombinant Mtb pantothenate synthetase (PanC) inhibitors, coupled enzyme, confirmatory (AID 375);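 also: 0% = full reaction with vehicle and 100% = no enzyme background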", "conditions": "coupled enzyme assay; at 10 µM, active compounds read high", "values": [{"smiles": "O=C(NCC1COCCO1)C1CCN(S(=O)(=O)c2ccccc2)CC1", "note": "(stereo not given)", "inhibition": "3% (inactive)"}, {"smiles": "CCN(C#N)c1nc(NC(C)C)nc(NC(C)C)n1", "inhibition": "5% (inactive)"}, {"smiles": "Cc1cc(C)cc(NC(=O)N2CCC(c3nc4ccccc4o3)CC2)c1", "inhibition": "7% (inactive)"}, {"smiles": "COc1ccc(C(=O)Nc2ccc(S(=O)(=O)NC(C)=O)cc2)cc1", "inhibition": "0% (inactive)"}, {"smiles": "C=CCOc1ccccc1/C=c1\\sc2nc(=O)c(C)nn2c1=O", "inhibition": "0% (inactive)"}, {"smiles": "CC(C)CNc1oc(-c2ccc(F)cc2)nc1C#N", "inhibition": "2% (inactive)"}, {"smiles": "CCn1c(SC)nc2c(c1=O)SC(C)C2", "note": "(stereo not given)", "inhibition": "0% (inactive)"}, {"smiles": "Cn1c(N2CCC(C(N)=O)CC2)nc2c1c(=O)n(Cc1ccc(Br)cc1)c(=O)n2C", "inhibition": "0% (inactive)"}, {"smiles": "Cc1ccc(-n2cnnn2)c2cccnc12", "inhibition": "5% (inactive)"}, {"smiles": "CC(C(=O)NC(=O)NC1CCCCC1)N1CCN(c2ccccn2)CC1", "note": "(stereo not given)", "inhibition": "0% (inactive)"}, {"smiles": "COc1cccc(OC)c1C(=O)n1nc(C)cc1C", "inhibition": "6% (inactive)"}, {"smiles": "CC(=O)Nn1c(C)nnc1-n1nc(C)cc1C", "inhibition": "0% (inactive)"}, {"smiles": "CCOc1ccccc1C1N(c2ccc(F)cc2)C(=O)C2CCCN21", "note": "(stereo not given)", "inhibition": "2% (inactive)"}, {"smiles": "CS(=O)(=O)NCc1ccc(C(=O)NCc2ccccc2)cc1", "inhibition": "4% (inactive)"}, {"smiles": "CC(=O)Nc1ccc(S(=O)(=O)N2CCN(C(=O)CCC3CCCC3)CC2)cc1", "inhibition": "0% (inactive)"}, {"smiles": "Cc1cc(=O)[nH]c(S/C=C/c2ccccc2)n1", "inhibition": "0% (inactive)"}, {"smiles": "CC1CCN(CCC(=O)Nc2ccc(Br)cc2)CC1", "inhibition": "0% (inactive)"}, {"smiles": "Cc1cccc(NC(=O)c2cc(NC(=O)c3ccco3)ccc2Cl)n1", "inhibition": "0% (inactive)"}, {"smiles": "COc1ccc(C2=NOC(C(=O)NCCCN3CCOCC3)C2)cc1", "note": "(stereo not given)", "inhibition": "5% (inactive)"}, {"smiles": "CN=Cc1cc(-c2ccccc2)sc1O", "inhibition": "0% (inactive)"}, {"smiles": "COc1cc(C2C(C#N)=C(N)Oc3cc(N)ccc32)cc(OC)c1OC", "note": "(stereo not given)", "inhibition": "2% (inactive)"}, {"smiles": "O=C(Nc1ccc(Cc2ccncc2)cc1)C1CC1", "inhibition": "0% (inactive)"}, {"smiles": "Cc1ccc(Cl)cc1N1CCN(C(=O)CN2C(=O)c3cccc4cccc2c34)CC1", "inhibition": "6% (inactive)"}, {"smiles": "COC(=O)c1ccc(NC(=O)CN2CCN(c3ccc(Cl)cc3)CC2)cc1", "inhibition": "1% (inactive)"}, {"smiles": "Cn1c(=O)[nH]c(=O)c2[nH]c(NCCCN3CCOCC3)nc21", "inhibition": "0% (inactive)"}, {"smiles": "CCOC(=O)C(NC(=O)c1ccccc1)(Nc1cc(C)on1)C(F)(F)F", "note": "(stereo not given)", "inhibition": "0% (inactive)"}, {"smiles": "CC(C)C(C(=O)Nc1ccc2c(c1)OCO2)N1C(=O)c2ccccc2C1=O", "note": "(stereo not given)", "inhibition": "0% (inactive)"}, {"smiles": "CN1Cc2c(N)cccc2C(c2ccccc2)C1", "note": "(stereo not given)", "inhibition": "0% (inactive)"}, {"smiles": "Cc1ccc(CNC(=O)C2CCN(S(=O)(=O)c3cccs3)CC2)o1", "inhibition": "0% (inactive)"}, {"smiles": "CCCc1cc(C(=O)Nc2sc3c(c2C#N)CCC3)no1", "inhibition": "7% (inactive)"}, {"smiles": "NS(=O)(=O)c1ccc(NCc2c(F)cccc2Cl)cc1", "inhibition": "2% (inactive)"}, {"smiles": "CCc1ccccc1NC(=O)CSc1nc2n[nH]c(C)c2c(=N)n1-c1ccc(OC)cc1", "inhibition": "0% (inactive)"}, {"smiles": "COc1ccc(OC)c(C(=O)c2ccc(C(=O)O)cc2)c1", "inhibition": "0% (inactive)"}, {"smiles": "Cc1ccc(C)n1-c1ccc(-n2cnnn2)cc1", "inhibition": "2% (inactive)"}, {"smiles": "COc1ccccc1C(=O)NC(C)C(c1cccs1)N1CCN(C)CC1", "note": "(stereo not given)", "inhibition": "3% (inactive)"}, {"smiles": "O=C(Cn1c(=O)[nH]c2ccsc2c1=O)N1CCN(c2ccc(F)cc2)CC1", "inhibition": "0% (inactive)"}, {"smiles": "O=C1CC(C(=O)Nc2ccccc2)C2(CCCC2)O1", "note": "(stereo not given)", "inhibition": "2% (inactive)"}, {"smiles": "Cc1cc(C)c(NC2=NCC(=O)N2C2CCCCC2)c(C)c1", "inhibition": "0% (inactive)"}, {"smiles": "O=C(Nc1nc2ccc(S(=O)(=O)N3CCCC3)cc2s1)C1CCCO1", "note": "(stereo not given)", "inhibition": "0% (inactive)"}, {"smiles": "Cc1ccc(C)c(N2CCN(S(=O)(=O)c3ccc4c(c3)OCCO4)CC2)c1", "inhibition": "4% (inactive)"}]}]}
